Reference: the supplement of paper PMC11732987, “Enantioselective OTUD7B fragment discovery through chemoproteomics screening and high-throughput optimisation” (Communications Chemistry, 2025)

How the values were obtained:
Test in all cases: log2 ratio of Biotin-Ahx-Ub-VS probe labelling (fragment/DMSO); higher = less target engagement (more negative = stronger competition), active = hit call of the paper (q ≤ 0.05, log2 ratio ≤ -1)
Settings in all cases: compound concentration: 200 uM; treatment time: 3 h
[1] = molecular target: T1, OTUD6B (UniProt Q8N6M0)
T1 sequence (whole entry): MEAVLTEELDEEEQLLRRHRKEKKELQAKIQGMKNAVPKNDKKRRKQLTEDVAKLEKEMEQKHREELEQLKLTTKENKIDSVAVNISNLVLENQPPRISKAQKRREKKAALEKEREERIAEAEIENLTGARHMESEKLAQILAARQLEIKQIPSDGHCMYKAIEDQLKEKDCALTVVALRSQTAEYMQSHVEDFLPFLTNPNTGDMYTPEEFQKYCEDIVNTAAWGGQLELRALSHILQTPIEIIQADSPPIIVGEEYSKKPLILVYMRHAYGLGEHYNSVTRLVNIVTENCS
Outline: (§1)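 The table lists average log2 ratios of fragment over vehicle, from an unpaired t-test on global-median-normalised Spectronaut label-free quantities. Proteins with ≥2 unique peptides were used. Samples were HEK293T lysate (495 µg) treated in triplicate with fragment at 200 µM or vehicle for 3 h, then with Biotin-Ahx-Ub-VS (0.5 µM final) for 1 h, with labelled DUBs NeutrAvidin-enriched and run by diaPASEF LC-MS/MS.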

[2] = molecular target: T2, OTUD7B (UniProt Q6GQQ9)
T2 sequence (whole entry): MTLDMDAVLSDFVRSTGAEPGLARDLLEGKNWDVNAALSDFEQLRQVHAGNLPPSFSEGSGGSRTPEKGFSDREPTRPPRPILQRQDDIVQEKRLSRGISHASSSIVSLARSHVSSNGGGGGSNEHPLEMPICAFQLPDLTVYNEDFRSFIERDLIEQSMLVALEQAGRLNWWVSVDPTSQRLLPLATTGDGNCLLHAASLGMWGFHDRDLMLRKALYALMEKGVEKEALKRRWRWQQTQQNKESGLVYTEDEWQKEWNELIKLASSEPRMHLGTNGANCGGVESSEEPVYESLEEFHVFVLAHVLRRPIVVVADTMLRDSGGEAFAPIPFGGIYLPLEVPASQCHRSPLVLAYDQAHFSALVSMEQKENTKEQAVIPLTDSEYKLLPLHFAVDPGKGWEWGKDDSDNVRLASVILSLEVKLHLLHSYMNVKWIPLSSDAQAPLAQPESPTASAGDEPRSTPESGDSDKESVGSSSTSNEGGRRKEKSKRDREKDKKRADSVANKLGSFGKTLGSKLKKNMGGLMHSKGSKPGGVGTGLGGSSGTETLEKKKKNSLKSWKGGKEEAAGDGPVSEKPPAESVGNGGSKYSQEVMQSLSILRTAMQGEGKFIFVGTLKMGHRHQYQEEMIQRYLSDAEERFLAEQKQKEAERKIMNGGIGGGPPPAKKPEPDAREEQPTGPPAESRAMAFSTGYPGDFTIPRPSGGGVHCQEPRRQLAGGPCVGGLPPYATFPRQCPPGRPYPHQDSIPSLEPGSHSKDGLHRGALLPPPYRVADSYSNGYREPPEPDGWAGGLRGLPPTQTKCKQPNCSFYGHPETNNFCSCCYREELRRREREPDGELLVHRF
Outline: as §1

[3] = molecular target: PRPF8 (UniProt Q6P2Q9)
Outline: as §1

[4] = molecular target: T3, PSMD7 (UniProt P51665)
T3 sequence (whole entry): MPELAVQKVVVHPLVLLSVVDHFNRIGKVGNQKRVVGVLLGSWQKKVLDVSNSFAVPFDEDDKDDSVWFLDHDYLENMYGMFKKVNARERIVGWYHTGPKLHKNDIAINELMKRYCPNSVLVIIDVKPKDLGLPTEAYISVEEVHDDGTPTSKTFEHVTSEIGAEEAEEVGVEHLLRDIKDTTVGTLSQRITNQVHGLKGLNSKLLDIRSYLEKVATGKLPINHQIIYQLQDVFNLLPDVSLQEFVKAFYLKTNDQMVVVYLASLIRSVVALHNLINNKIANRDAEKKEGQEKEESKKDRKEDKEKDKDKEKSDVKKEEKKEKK
Outline: as §1

[5] = molecular target: UCHL1 (UniProt P09936)
Outline: as §1

[6] = molecular target: T4, UCHL3 (UniProt P15374)
T4 sequence (whole entry): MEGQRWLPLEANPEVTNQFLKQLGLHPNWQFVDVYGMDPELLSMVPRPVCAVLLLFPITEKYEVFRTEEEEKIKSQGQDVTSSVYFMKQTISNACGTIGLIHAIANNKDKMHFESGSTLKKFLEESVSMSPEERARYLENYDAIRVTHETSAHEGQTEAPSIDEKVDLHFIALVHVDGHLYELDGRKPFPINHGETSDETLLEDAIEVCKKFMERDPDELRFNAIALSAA
Outline: as §1

[7] = molecular target: T5, UCHL5 (UniProt Q9Y5K5)
T5 sequence (whole entry): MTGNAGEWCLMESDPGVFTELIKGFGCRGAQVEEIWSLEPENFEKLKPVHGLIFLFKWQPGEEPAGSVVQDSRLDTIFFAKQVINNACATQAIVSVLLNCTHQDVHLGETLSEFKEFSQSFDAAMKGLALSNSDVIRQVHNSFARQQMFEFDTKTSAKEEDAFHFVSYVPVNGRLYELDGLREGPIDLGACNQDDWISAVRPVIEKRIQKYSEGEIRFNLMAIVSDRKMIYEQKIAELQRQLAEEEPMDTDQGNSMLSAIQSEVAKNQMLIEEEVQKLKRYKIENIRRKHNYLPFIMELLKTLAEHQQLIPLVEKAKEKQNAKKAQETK
Outline: as §1

[8] = molecular target: USP10 (UniProt Q14694)
Outline: as §1

[9] = molecular target: T6, USP15 (UniProt Q9Y4E8)
T6 sequence (whole entry): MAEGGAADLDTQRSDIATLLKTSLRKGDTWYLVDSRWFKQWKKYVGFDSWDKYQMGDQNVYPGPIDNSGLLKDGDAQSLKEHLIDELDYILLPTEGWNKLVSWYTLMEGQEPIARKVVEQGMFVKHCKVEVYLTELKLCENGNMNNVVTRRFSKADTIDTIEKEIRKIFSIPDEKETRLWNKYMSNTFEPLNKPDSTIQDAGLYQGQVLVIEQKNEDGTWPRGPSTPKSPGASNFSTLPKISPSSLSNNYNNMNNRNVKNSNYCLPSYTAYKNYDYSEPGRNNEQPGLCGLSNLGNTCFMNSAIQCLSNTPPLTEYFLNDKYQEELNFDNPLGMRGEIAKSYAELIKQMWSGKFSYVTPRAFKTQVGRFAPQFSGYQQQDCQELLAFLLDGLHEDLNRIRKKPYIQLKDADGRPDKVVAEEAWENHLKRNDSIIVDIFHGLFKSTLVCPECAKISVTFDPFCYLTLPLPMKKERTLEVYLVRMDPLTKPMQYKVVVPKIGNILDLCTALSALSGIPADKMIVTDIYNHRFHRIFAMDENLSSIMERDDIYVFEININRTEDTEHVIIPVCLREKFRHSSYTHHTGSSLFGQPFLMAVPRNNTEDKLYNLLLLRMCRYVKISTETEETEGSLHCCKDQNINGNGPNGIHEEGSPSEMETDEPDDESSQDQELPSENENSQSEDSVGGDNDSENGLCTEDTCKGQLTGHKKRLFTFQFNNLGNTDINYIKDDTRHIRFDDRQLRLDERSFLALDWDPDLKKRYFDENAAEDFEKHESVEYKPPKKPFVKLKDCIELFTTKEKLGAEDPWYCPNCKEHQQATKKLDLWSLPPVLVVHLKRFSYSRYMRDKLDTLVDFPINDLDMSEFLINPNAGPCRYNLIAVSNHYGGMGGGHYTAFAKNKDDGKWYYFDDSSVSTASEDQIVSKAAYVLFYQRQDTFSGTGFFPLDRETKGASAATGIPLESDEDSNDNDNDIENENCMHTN
Outline: as §1

[10] = molecular target: USP16 (UniProt Q9Y5T5)
Outline: as §1

Measured: log2 ratio of Biotin-Ahx-Ub-VS probe labelling

USP10, sequence (Q14694 whole entry): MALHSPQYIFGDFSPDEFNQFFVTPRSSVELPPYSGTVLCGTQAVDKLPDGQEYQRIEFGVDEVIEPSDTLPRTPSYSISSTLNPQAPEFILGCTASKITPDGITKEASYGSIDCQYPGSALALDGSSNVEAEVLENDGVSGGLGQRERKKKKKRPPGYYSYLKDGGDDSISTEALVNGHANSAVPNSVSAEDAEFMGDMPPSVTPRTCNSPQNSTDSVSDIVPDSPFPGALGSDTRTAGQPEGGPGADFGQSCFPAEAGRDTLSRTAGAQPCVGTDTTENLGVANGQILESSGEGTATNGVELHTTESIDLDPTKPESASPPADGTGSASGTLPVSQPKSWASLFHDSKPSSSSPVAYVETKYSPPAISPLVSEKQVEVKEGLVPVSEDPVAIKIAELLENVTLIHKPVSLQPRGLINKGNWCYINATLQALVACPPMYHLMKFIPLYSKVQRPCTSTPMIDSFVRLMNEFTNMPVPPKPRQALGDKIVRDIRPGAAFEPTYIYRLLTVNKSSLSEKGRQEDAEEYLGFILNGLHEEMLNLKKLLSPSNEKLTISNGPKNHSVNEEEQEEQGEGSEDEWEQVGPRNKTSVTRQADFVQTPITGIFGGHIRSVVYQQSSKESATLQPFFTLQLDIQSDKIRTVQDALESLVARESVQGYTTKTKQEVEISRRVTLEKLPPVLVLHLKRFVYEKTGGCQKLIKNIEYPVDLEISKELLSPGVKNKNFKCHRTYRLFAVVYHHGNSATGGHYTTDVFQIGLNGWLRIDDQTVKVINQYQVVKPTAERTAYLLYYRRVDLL
UCHL1, sequence (P09936 whole entry, looked up): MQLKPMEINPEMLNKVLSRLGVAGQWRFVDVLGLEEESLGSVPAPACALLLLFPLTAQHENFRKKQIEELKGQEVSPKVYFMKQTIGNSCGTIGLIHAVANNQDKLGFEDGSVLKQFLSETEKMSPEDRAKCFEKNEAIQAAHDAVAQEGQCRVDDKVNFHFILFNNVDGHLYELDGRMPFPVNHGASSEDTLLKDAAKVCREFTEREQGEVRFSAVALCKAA
USP16, sequence (Q9Y5T5 whole entry, looked up): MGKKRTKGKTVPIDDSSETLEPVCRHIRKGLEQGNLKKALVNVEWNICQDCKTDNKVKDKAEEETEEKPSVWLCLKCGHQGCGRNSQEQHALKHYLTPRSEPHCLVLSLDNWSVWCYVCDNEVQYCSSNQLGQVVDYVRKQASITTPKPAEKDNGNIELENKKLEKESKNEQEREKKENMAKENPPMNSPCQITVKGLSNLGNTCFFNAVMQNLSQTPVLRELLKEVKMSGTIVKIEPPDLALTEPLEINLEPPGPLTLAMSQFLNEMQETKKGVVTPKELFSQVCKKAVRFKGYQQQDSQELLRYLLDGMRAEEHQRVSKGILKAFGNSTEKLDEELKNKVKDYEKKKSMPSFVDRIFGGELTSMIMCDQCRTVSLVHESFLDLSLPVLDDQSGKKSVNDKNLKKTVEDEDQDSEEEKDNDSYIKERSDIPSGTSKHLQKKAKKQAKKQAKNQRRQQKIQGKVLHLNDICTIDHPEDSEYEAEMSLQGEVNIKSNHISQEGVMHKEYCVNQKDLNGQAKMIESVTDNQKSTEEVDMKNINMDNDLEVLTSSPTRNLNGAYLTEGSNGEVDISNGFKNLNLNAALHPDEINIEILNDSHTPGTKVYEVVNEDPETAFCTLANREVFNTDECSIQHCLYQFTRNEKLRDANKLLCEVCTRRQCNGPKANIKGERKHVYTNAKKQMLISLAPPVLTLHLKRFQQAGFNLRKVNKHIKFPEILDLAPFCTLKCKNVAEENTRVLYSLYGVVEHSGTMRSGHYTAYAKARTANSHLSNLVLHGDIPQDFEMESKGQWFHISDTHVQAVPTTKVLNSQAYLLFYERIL

CC(NC(=O)CCl)c1cc2n(n1)CCCC2.Cl (stereo not given)
active: [2] -1.77 | [5] -2.03
inactive: [1] -0.253 | [3] 0.0583 | [4] 0.0299 | [6] 0.315 | [7] -0.121 | [8] -0.153 | [9] 0.0201 | [10] -0.211
